# Reference: PubChem BioAssay (NCI)
# This is part of a sample that, as a whole, favours compounds with a hit. Of some 83,000 tested, about 20% had one in any assay.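 How to read the values: 0–100, growth inhibition (40 = 60% inhibited); 0, no net growth; -100 to 0, cell death (-40 = 40% of starting cells died; -100 = all dead).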 Unmarked numbers belong to inactive results. Calls of active or inactive are those of the source. How the source made its calls: active means growth percent below 10; inactive means the rest.
# Legend:
# Experiment in all cases: NCI-60 one-dose screen, 48 h (100 = growth as untreated, 0 = no growth, -100 = all killed)
# Conditions in all cases: 10 µM
# [1] = system: HCT-15 colon
# [2] = system: HT29 colon
# [3] = system: SNB-75 CNS
# [4] = system: SNB-19 CNS
# [5] = system: U251 CNS
# [6] = system: SK-MEL-5 melanoma
# [7] = system: UACC-62 melanoma
# [8] = system: LOX IMVI melanoma
# [9] = system: SK-MEL-28 melanoma
# [10] = system: SK-MEL-2 melanoma
# [11] = system: EKVX NSCLC
# [12] = system: SN12C renal
# [13] = system: UO-31 renal
# [14] = system: TK-10 renal
# [15] = system: CAKI-1 renal
# [16] = system: MOLT-4 leukemia
# [17] = system: ACHN renal
# [18] = system: PC-3 prostate
# [19] = system: A498 renal
# [20] = system: CCRF-CEM leukemia
SMILES,growth [1],growth [2],growth [3],growth [4],growth [5],growth [6],growth [7],growth [8],growth [9],growth [10],growth [11],growth [12],growth [13],growth [14],growth [15],growth [16],growth [17] [%],growth [18] [%],growth [19] [%],growth [20]
COc1cc2c3c(n(C4CCNCC4)c(=O)c2cc1OC)-c1cc2c(cc1C3=O)OCO2,-73.8% (active),-58.3% (active),-61.7% (active),-54.8% (active),-64.3% (active),-89.3% (active),-76.6% (active),-73.1% (active),-5.66% (active),76.4%,-68.4% (active),-69% (active),-70.2% (active),76%,21.4%,-27.1% (active),,,,
c1cncc(-c2csc(-c3c[nH]c4ccccc34)n2)c1,85.4%,92.4%,63.7%,95.5%,90.9%,84.5%,,87%,103%,97.3%,50.6%,85.9%,66.5%,125%,88.3%,79.8%,88,,,
COc1cc2c(cc1NC(=O)C(F)(F)F)-c1ccc(NC(=O)C(F)(F)F)cc1C2,106%,106%,-1.06% (active),86.4%,,90.8%,92%,94.2%,103%,105%,104%,86.8%,102%,94.8%,96.9%,105%,62.9,90.8,97.7,97.6%
COc1ccc(-c2cc(-c3cc(OC)ccc3OC)nc(N)c2C#N)cc1,51.2%,60.7%,16.3%,48.8%,61.2%,63%,42.3%,58.6%,88.5%,77.1%,70.5%,59%,69.4%,103%,90.3%,85%,66.1,,,
O=C1CC(=O)N(C(=O)c2nn(-c3ccc(Cl)cc3)cc2O)N1,36.9%,27.9%,40.9%,48%,39.5%,47%,36.1%,36.8%,136%,53%,29.6%,45.1%,25.6%,,-7.19% (active),16.6%,,,113,5.93% (active)
O=C(Nc1ccccc1)Nc1ncnc2c1ncn2-c1ccccc1,85%,75.2%,41.5%,57.7%,48.9%,67.7%,91.8%,91%,94%,104%,78.5%,83.3%,69.4%,75.2%,82.5%,94.1%,22.2,,,
CC(C)C1=C(O)C2=C(C(=O)C1=O)[C@@]1(C)CCCC(C)(C)[C@@H]1CC2,44.2%,99%,78.5%,53.4%,50%,70.1%,80%,56.9%,73.4%,97.7%,67.1%,81%,,81.5%,15%,44.2%,59.6,,,41.5%
c1cnc2[nH]cc(-c3nc(-c4ccsc4)cs3)c2c1,86.1%,104%,90.7%,102%,90.4%,81.6%,96.2%,96.2%,122%,102%,42.6%,92%,62.7%,138%,96.3%,79.6%,85.3,,,
CCn1c2ccc(O)cc2c2c(C)c3c[n+](C)ccc3c(C)c21,81.2%,55.8%,31%,-3.45% (active),3.41% (active),7.6% (active),16.6%,62.2%,31.8%,40.9%,,-32.6% (active),64.2%,45.6%,85.2%,17.8%,60.6,,,
Clc1nc2ccccc2cc1Cn1nnc(Cc2ccccc2)n1,65%,71.5%,55.4%,89.9%,76.3%,0.724% (active),51.7%,53.6%,84.7%,58.8%,,70.3%,-81% (active),60.9%,40.5%,43.1%,,,,
CSc1nc2c(c(=O)n1C)CN(Cc1ccccc1)C(=O)CN2,85.7%,110%,76.9%,97.6%,94%,101%,83.6%,92.1%,102%,86.3%,86%,97.7%,78.3%,,,92.5%,96.4,,92.4,80.7%
CCOC(=O)CSc1nc(-c2cc(OC)ccc2OC)cc(-c2ccc(OC)cc2)c1C#N,69.1%,64.2%,97.5%,94.2%,86.7%,80%,71%,85.5%,84.8%,84.3%,74.1%,79.5%,63%,75.7%,83.4%,76.6%,76.7,,,
N#Cc1cnn(C(=O)c2nn(-c3ccc(Cl)cc3)cc2O)c1N,18.1%,29.1%,32.4%,32.5%,22%,14.8%,5.76% (active),8.92% (active),56.1%,1.93% (active),1.5% (active),,-3.61% (active),,-34.4% (active),-14.4% (active),11.4,,,-10.1% (active)
COCCn1cc(-c2nc(-c3cccnc3)cs2)c2cc(F)ccc21,76.4%,72.3%,94.4%,97.3%,90.2%,82.9%,89.2%,90.7%,97.2%,106%,90.8%,95.7%,107%,80.4%,103%,79.3%,,,,
Nc1ccc(-c2cccs2)cc1NC(=O)c1ccc(CCCC(=O)Nc2ccc(C3CC3N)cc2)cc1 (centres undefined),87.2%,64.8%,111%,90.8%,7.02% (active),20%,45.5%,19%,83.1%,69.6%,73.9%,80.3%,75.8%,55.6%,88.7%,47%,83.5,,,
COc1ccc2c(c1)CC=C1[C@@H]2CC[C@]2(C)C(=O)/C(=N/O)C[C@@H]12,75.8%,67.8%,58%,93.4%,96.4%,89.7%,97.7%,70.3%,112%,115%,76.6%,82.7%,,92.7%,6.9% (active),,74.4,,,33.1%
COc1ccc2nc(Cl)c(Cn3nnc(Cc4ccccc4)n3)cc2c1,36.5%,27.4%,57.1%,58%,53.2%,-47.2% (active),35.1%,42.9%,47.5%,49.6%,24.5%,57.3%,14.7%,34.9%,,10.3%,41.5,,,

SMILES,growth [1],growth [2],growth [3],growth [4],growth [5],growth [6],growth [7],growth [8],growth [9],growth [10],growth [11],growth [12],growth [13],growth [14],growth [15],growth [16],growth [17] [%],growth [18] [%],growth [19] [%],growth [20]
CCOc1ccccc1/C=N/N1CCCCCC1,100%,104%,77.2%,108%,103%,94.4%,109%,90.3%,107%,113%,96.7%,,,104%,85.7%,97.7%,104,,,100%
COc1ccc(C(=O)CSc2nc(-c3cc(OC)ccc3OC)cc(-c3ccc(OC)cc3)c2C#N)cc1,92.1%,92.2%,90.1%,99.9%,104%,99.1%,93.7%,91.4%,101%,103%,89.1%,97.6%,86.4%,103%,96.3%,96.9%,97.4,,,
COc1ccc(N(C)c2ncnc3occ(C)c23)cc1,11.1%,7.69% (active),44.8%,27.2%,13.9%,-44.5% (active),22.9%,17.7%,134%,-4.77% (active),42.1%,34%,26.5%,,-6.13% (active),-1.42% (active),29,,68.7,-20.9% (active)
CC1=NN(C(=O)c2nn(-c3ccc(Cl)cc3)cc2O)C(=O)C1,34.5%,41.8%,28.7%,59.6%,47.9%,64.9%,41.5%,40.5%,72.1%,60.3%,65.2%,49.5%,34.2%,,114%,24.8%,42,,90.1,13.5%
CCOC(=O)c1sc2ncnc(Nc3ccc4c(cnn4C(=O)Nc4ccccc4)c3)c2c1C,72.6%,40.7%,10.7%,85.8%,53%,31.1%,59.7%,36.4%,72.7%,85%,84.3%,61.3%,87.6%,78.6%,,91%,,,,
Cc1ccc(-n2c(C)nn3c(=O)c4c5c(sc4nc23)CN(C)CC5)cc1,101%,86.6%,93.4%,105%,101%,106%,101%,95.1%,106%,95%,95%,,83.2%,82.4%,88.5%,97.9%,101,,,
O=S(=O)(NCCCNc1nccc(-c2cn(-c3ccccc3)nc2-c2ccc(Cl)c(O)c2)n1)c1ccccc1,51.3%,60.5%,80.5%,86.1%,59.4%,46.1%,59.1%,63.1%,84.5%,65.5%,55.2%,67.2%,45.9%,76.9%,90.4%,43.1%,66.1,,,
CCOC(=O)c1sc2ncnc(Nc3ccc4c(cnn4C(=O)Nc4ccc(C)c(Cl)c4)c3)c2c1C,95.3%,90%,110%,103%,99.3%,102%,99.6%,96%,111%,83.5%,97.6%,96.5%,94.7%,90.8%,96%,95.6%,107,,,
COc1ccc(C(=O)c2cc3c(OC)c(OC)c(OC)cc3[nH]2)cc1,36.1%,14.2%,51.9%,71.9%,59.8%,36.9%,36.7%,56.3%,65.2%,43.7%,,75.1%,56%,,128%,50.2%,79.4,,59.9,42.8%
CCOC(=O)/C(=C(\C)N)C1CC(=O)NC1=O (centres undefined),103%,105%,95.1%,101%,,97.9%,103%,95.7%,98%,123%,102%,96.5%,87.9%,118%,98.2%,,94,92.1,107,96.2%
CCCCCCCCCCCCCCCCCC[n+]1ccc2c(C)c3c(c(C)c2c1)c1cc(O)ccc1n3CC,48.8%,17.2%,24.5%,5.25% (active),-34.9% (active),-94.2% (active),-11.8% (active),20.6%,7.4% (active),-33.1% (active),19.5%,1.79% (active),39.8%,,71.1%,19%,25.7,,,
CCNc1nc(C(F)(F)F)nc2c1sc(=S)n2-c1ccccc1,94.7%,88.8%,99.2%,107%,93.3%,87.6%,93.9%,88.6%,112%,88.1%,86.1%,100%,104%,88.8%,,81.8%,93.1,,,
O=C(CCCCNC(=O)c1nc(-c2ccccc2)n(-c2ccccc2)n1)NO,91.3%,73.6%,70.8%,86%,65.9%,62.2%,37.5%,96.9%,75.2%,67.6%,80.7%,,86.4%,56%,,58.1%,102,,,
CN1CCc2c(sc3nc4n(-c5ccc(Cl)cc5)cnn4c(=O)c23)C1,104%,91.1%,94.2%,107%,104%,109%,102%,97.6%,116%,118%,87.2%,98.9%,84.1%,,97.4%,104%,109,,,
CCn1cc(CNc2ccc(C(=O)Nc3ccc4ccccc4c3)cc2)c(C)n1,55.8%,75.7%,71.8%,77.6%,84.5%,-31.5% (active),60%,62.5%,77.8%,61%,36.5%,85.7%,47.1%,1.78% (active),53.6%,15.5%,69.5,,,
Cc1c2c(nn1C(=O)c1nn(-c3ccc(Cl)cc3)cc1O)-c1ccccc1CC2,25.1%,30%,46.7%,34.3%,22.3%,24.3%,-6.22% (active),17.5%,54.7%,0.774% (active),6.22% (active),29.2%,10.3%,,-25.5% (active),-1.46% (active),16.7,,80.5,-7.92% (active)
